Screens (PubChem)
Tau FP inhib: qHTS for Inhibitors of Tau Fibril Formation, Fluorescence Polarization | Microtubule-associated protein tau (Homo sapiens), P10636 | K18 P301L tau heparin fibrillization, Alexa594 FP, 6 h | Potency, µM (highest dose often 57.7 µM), usual class: inhibitors | hit rate 0.39% among 280,000 | AID 1468, 2008; further: nearly all actives have a fitted effect of over 55% in size
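Read-out: fluorescence polarization of Alexa 594-labeled tau (0.24 uM), 555 nm excitation, 632 nm emission. Mixtures held 15 uM unlabeled K18 P301L, compound and 20 uM heparin, pH 7 acetate buffer, incubated 6 hr at 37 C.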
RORg inh: qHTS for inhibitors of ROR gamma transcriptional activity. Drosophila S2 Gal4-RORgamma UAS-luciferase reporter, 20 h. Nuclear receptor ROR-gamma (Mus musculus), P51450. hit rate 5.4% among 310,000. AID 2551, 2010. Potency, µM (top dose mostly 53.6 µM), usual class: inhibitors; further: nearly all actives have a fitted effect of over 60% in size
Target sequence (P51450 whole entry, looked up, the tested form may be a part): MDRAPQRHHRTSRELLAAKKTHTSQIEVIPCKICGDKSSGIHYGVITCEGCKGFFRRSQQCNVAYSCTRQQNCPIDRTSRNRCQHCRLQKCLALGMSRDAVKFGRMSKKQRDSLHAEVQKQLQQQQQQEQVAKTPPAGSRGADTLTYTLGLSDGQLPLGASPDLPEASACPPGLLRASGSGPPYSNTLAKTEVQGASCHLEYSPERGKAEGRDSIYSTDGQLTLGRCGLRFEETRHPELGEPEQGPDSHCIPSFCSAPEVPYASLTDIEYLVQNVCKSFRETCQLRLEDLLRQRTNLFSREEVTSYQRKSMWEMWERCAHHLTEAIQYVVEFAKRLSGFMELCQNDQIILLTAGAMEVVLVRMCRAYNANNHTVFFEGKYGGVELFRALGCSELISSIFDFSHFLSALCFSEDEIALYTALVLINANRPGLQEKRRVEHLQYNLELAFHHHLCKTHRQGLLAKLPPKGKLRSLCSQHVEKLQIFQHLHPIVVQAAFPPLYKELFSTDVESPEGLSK
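In this cell-based reporter format, copper sulfate (700 uM final) drives Gal4–ROR gamma fusion expression from a metallothionein promoter in Drosophila Schneider cells; compounds preincubated 1 hr, reporter read after 20 hr at ambient temperature.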
Tau fluor counter: Counterscreen qHTS for Inhibitors of Tau Fibril Formation, Fluorescence Polarization. hit rate 0.93% among 280,000. tau K18 P301L Alexa594 fluorescence, heparin fibrillization. Potency, µM (doses to about 57.7 µM). AID 1463, 2008; further: nearly all actives have a fitted effect of over 55% in size
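Human K18 P301L tau (15 uM unlabeled plus 0.24 uM Alexa 594-labeled, final) in 100 mM sodium acetate pH 7 was mixed with compound and 20 uM heparin and incubated 6 hr at 37 C.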
Gal4-VP16 FLuc: VP16 counterscreen qHTS for inhibitors of ROR gamma transcriptional activity; Drosophila S2 Gal4-VP16 UAS-luciferase, luminescence, 20 h; Potency, µM (top dose mostly 53.6 µM), most hits filed as inhibitors; hit rate 3.5% among 310,000; AID 2546, 2010;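 further: Gal4-VP16 expression switched on by copper sulfate through the metallothionein promoter; nearly all actives have a fitted effect of over 50% in size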
Tau ThT inhib: qHTS for Inhibitors of Tau Fibril Formation, Thioflavin T Binding | Microtubule-associated protein tau (Homo sapiens), P10636 | recombinant tau K18 P301L (four-repeat tau fragment), heparin-induced fibrillization, ThT fluorescence | Potency, µM (top dose mostly 57.4 µM), usual class: inhibitors | hit rate 2.1% among 270,000; further: nearly all actives have a fitted effect of over 55% in size
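K18 P301L tau (15 uM + 0.24 uM Alexa 594-tagged), heparin 20 uM, NaOAc pH 7, 6 h 37 C; ThT 30 uM, 1 h RT, ex 450/em 510 nm.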
Hits are given with their value; i = inactive; ? = inconclusive; nt = not tested or not shown; [ ] = another dose, or the depositor's remark. This is a sample that favours compounds with a hit; in the whole collection about 7.3% have one here. The call rests on the fitted dose curve; in most records, active means well fitted curve in the direction sought with a large enough effect; inconclusive means small, poorly fitted or top-dose-only effect, or another doubt; inactive means no such curve, though single readings can be large; an effect the other way counts as inactive or inconclusive.

SMILES	Tau FP inhib	RORg inh	Tau fluor counter	Gal4-VP16 FLuc	Tau ThT inhib
Cc1cccc(NC2=NC(=S)N(c3cccc(C(=O)O)c3)C23CCCCC3)c1	i	i	i	i[10 µM]	i
Cc1cc(NC(=O)c2ccccc2C)ccc1NC(=O)c1ccccc1Cl	nt	i	nt	i	nt
Cc1nc2ccccc2c(=O)n1/N=C/c1ccc(O)cc1O	i	i	i	i	i
CN(C)c1ccc(/C=N/NC(=O)COc2ccccc2)cc1	i	i	i	i	?
COc1ccc(Nc2cc(C(=O)NCCCN(C)Cc3ccccc3)c3ccccc3n2)cc1	?	nt	12.6µM[quencher]	nt	?
CCc1ccc(NC(=O)C2CCCN(S(=O)(=O)c3cccc4cccnc34)C2)cc1 (configuration not stated)	i	nt	i	nt	i
COc1ccc(C(O)(CCC(C)C)C(CN2CCOCC2)c2ccccc2)cc1 (configuration not stated)	nt	?	nt	i	nt
COc1cccc(CNC(=O)C(=O)NCC2OCCCN2S(=O)(=O)c2cc(C)ccc2C)c1 (configuration not stated)	nt	i	nt	i	nt
CCSc1nc2sccc2c(=O)n1-c1ccccc1	nt	i	nt	i	nt
Cc1ccc(OCc2n[nH]c(=S)n2Cc2ccccc2)cc1	i	0.89µM	i	6.3µM	i
CN(C)Cc1ccccc1-c1nc(NC2CCNCC2)c2ccccc2n1	nt	i	nt	i	nt
COc1cccc(N2CCN(C(=S)NCCc3ccccc3)CC2)c1	i	25µM	i	?	?
Cc1ccc(-n2c(O)c(/C=N/Nc3ccc(S(=O)(=O)N4CCOCC4)cc3[N+](=O)[O-])c3ccccc3c2=O)c(C)c1	i	?	?	?	12.6µM
O=C(COc1ccc(Cl)cc1)c1ccc(O)cc1O	i	0.159µM	?	1.41µM	?
CC(=O)NC(=S)Nc1ccc(NC(=O)COc2ccc(C(C)C)cc2)cc1	i	i	i	i	?
C=C1C2CC[C@@]3(C)C(c4ccoc4)OC(=O)C[C@@]13OC1CC(OC(C)=O)C(C)(C)C(CC(=O)OC)[C@@]12C (some centres not stated)	i	2.8µM	i	i	?
O=C1Nc2cc(Cl)cnc2N2CCCC12 (configuration not stated)	?	i	?	i	14µM
COc1cccc(/C=C/C(=O)OCC(=O)c2c[nH]c3ccccc23)c1OC	?	i	?	i	i
Fc1cc2[nH]c(=S)[nH]c2c(Br)c1N1CCSCC1	nt	11.2µM	nt	i	nt
c1ccc(Nc2nnc(SCc3cccc4ccccc34)s2)cc1	i	i	15.8µM[quencher]	i	i
COc1ccccc1NC(=O)c1c(NCc2ccc(OC)c(OC)c2OC)sc2c1CCC2	i	nt	i	nt	?
CCN1CCN(S(=O)(=O)c2c(C)[nH]c(C)c2C(=O)N2CCCCC2)CC1	nt	i	nt	i	nt
CC(=O)c1cccc(NC(=S)NC(=O)C(C)C)c1	i	13µM	i	i	i
Cc1cccc(NC(=S)N=Nc2c(O)n(CN3CCOCC3)c3ccccc23)c1C	i	0.71µM	11µM[quencher]	1.1µM	?
Cc1ccnc(NS(=O)(=O)c2ccc(NC(=O)CC(C)c3ccccc3)cc2)n1 (configuration not stated)	nt	?	nt	i	nt
